Compound activity from PubChem BioAssay.
D1 potentiator = potentiators of human D1 dopamine receptor; P21728; HEK293 TREx D1 cells, calcium flux, dopamine EC20 potentiation; potentiation, % at 10 µM; 0.036% of 360,000 active; AID 504651; in the data active = potentiation above about 30%; also: 0% is about no effect
Target sequence (P21728 whole entry, looked up): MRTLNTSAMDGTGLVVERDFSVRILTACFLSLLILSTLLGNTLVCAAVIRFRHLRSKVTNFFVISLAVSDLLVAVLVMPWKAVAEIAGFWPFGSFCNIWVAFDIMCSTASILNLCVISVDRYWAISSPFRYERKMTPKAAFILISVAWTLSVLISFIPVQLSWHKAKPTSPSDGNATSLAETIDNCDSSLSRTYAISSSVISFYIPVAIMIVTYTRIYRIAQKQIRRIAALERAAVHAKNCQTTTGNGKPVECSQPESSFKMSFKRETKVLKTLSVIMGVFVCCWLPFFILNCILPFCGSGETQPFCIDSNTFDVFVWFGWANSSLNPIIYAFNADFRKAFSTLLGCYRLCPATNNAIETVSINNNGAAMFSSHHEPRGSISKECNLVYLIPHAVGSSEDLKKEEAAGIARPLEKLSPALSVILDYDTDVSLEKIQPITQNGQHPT
D1 ag = human D1 receptor agonism | P21728 | HEK293 T-REx D1 cells, calcium flux, agonist mode | activation, % at 2 µM | 1% of 360,000 active | AID 504660; also: 0% is about no effect
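Inducible HEK293 T-REx D1 cells, force-coupled to calcium signalling, were plated at 4000 cells/well with tetracycline and held overnight at 30 C. After no-wash calcium dye loading, compound-evoked calcium rise over 180 s flagged agonists.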
TRHR ag = activates the human TRH receptor. P34981. TRHR cells, calcium flux fluo-8, FDSS agonist mode. activation, % at 2 µM. 0.18% of 360,000 active. AID 493084; also: 0% is about no effect
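Agonist-mode FDSS calcium read (Ex 480/Em 530, 1 s cycles) in 1536-well TRHR cells with fluo-8 dye, after 10-cycle baseline and 23 nL compound addition; TRH at EC20 (10 nM final) added afterwards for the enhancer phase.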
D1 antagonist = human D1 dopamine receptor antagonism; P21728; HEK293 TREx D1 cells, calcium flux, dopamine EC80; hits give low values; activity change, negative = inhibition, % at 10 µM; 3.2% of 360,000 active; in the data active = activity change below about -30%; also: % is scaled to controls: 0 for no effect and ±100 for the full control effect
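Tetracycline-induced HEK293 Trex D1 cells, force-coupled to calcium, dye-loaded; compounds added and read 180 s, then EC80 dopamine added and calcium flux tracked kinetically another 180 s.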
TRHR PAM = allosterically enhances the human TRH receptor; AID 493056; P34981; 0.66% of 360,000 active; enhancement, % at 2 µM; TRHR cells, fluo-8 calcium fluorescence, EC20 TRH enhancement; in the data active = enhancement above about 30%; also: 0% is about no effect
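Enhancer read-out: after compound pinning and an initial kinetic agonist-mode read, an EC20 of TRH (10 nM final) was injected and fluo-8 calcium signal (Ex 480/Em 530) followed at 1 s/cycle for 100 cycles in TRHR-expressing cells.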
Numbers without * were called inactive; x = no result shown; ! = repeats disagree. The list is not random: actives were taken first. Their share in the collection is about 4.7%. Rule as the data show it, unless noted: active = activation above about 30%; inactive = the rest.

SMILES	D1 potentiator	D1 ag	TRHR ag	D1 antagonist	TRHR PAM
CCOC(=O)c1cc(C#N)c(SC)nc1-c1ccccc1	-3	9	0	-44*	-2
COc1ccccc1CC(=O)NCCc1ccccc1	0	0	-1	-5	-4
Cc1ccc(C(=O)Nc2nnc(S(=O)(=O)N3CCC(C)CC3)s2)cc1	-7	6	0	22	-3
CCN1C=C(Cc2ccccc2C)C2=C(C1)C(c1ccccc1C)C(C#N)=C(N)O2 (centres undefined)	-7	2	-1	-5	7
NC(=O)C1CCN(C(=O)c2cc3n(n2)C(C(F)(F)F)CC(c2ccco2)N3)CC1 (centres undefined)	12	0	0	-40*	4
COc1ccccc1N1C(=O)C2C(C(=O)c3ccccc3)=NN(c3ccc(Br)cc3)C2C1=O (centres undefined)	-2	35*	20	5	0
CSc1ccc(CCNC(=O)c2c(C)oc3ncn(C)c(=O)c23)cc1	0	4	-1	-6	14
Cc1c(Cl)cccc1NS(=O)(=O)c1ccc2[nH]cc(C(=O)NC3CCCC3)c(=O)c2c1	7	1	1	-12	-4
CC(=O)OCc1c(C(F)(F)F)nn(C)c1Oc1ccccc1	-2	-1	1	-14	6
CCCCn1c(=N)n(CC(=O)c2ccc(Br)s2)c2ccccc21	-3	44*	2	20	3
O=c1oc2cc(O)ccc2cc1-c1nc2c(s1)CCc1ccccc1-2	-10	283*	199*	-23	-23
C=CCNC(=O)COC(=O)c1ccc(Cl)c(S(N)(=O)=O)c1	-15	3	0	-37*	4
Cc1cc(NCCN2CCOCC2)n2c(nc3ccccc32)c1C#N	2	2	0	8	-6
Cc1onc(-c2ccccc2)c1C(=O)OCC(=O)Nc1cccc(Cl)c1	x	47*	2	2	-6
COC(=O)c1ccccc1NS(=O)(=O)c1ccc(NC(C)=O)cc1	1	4	2	-2	2
CCC(NC(=S)NCc1ccc(F)cc1)c1ccccc1 (centres undefined)	-1	40*	2	-7	-2
CC(C)Nc1nc(NC(C)C)nc(OCCOC(=O)c2ccccc2)n1	0	-1	-1	-5	-2
Cc1ccc(S(=O)(=O)c2nc(NCCN(C)C)sc2Cl)cc1	-8	6	0	-37*	-2
COc1ccc2[nH]cc(CCNC(=O)CCC3CCCCC3)c2c1	-4	-1	-1	-43*	-6
O=C(Cc1ccc(Cl)cc1)Nc1cc(S(=O)(=O)N2CCOCC2)ccc1N1CCCC1	0	-4	-1	-5	-11
CCOC(=O)c1c(C)oc2nc(C)nc(N3CCN(c4cccc(C(F)(F)F)c4)CC3)c12	4	4	0	2	15
Cc1ccc(-c2cc(-c3ccc(F)cc3)nc(N)c2C#N)o1	-8	2	1	-59*	1
Nc1nc(N2CCCCC2)c(C=O)c(N2CCCCC2)n1	-5	2	0	-36*	-6
Cc1ccc(NC(=O)c2cc(N3C(=O)C4CC=CCC4C3=O)ccc2N2CCOCC2)cc1Cl (centres undefined)	0	1	1	7	39*
NS(=O)(=O)c1cccc(NC(=O)c2cc(=O)c3ccccc3o2)c1	-3	2	1	-4	11
SMILES	D1 potentiator	D1 ag	TRHR ag	D1 antagonist	TRHR PAM
CCC(Sc1nc2ccncc2[nH]1)C(=O)Nc1ccc(F)cc1 (centres undefined)	0	-2	-1	29	-3
Cc1csc2c(NC3CCN(Cc4ccccc4)CC3)ncnc12	-9	11	1	-37*	2
COc1ccc(C(CNC(=O)c2cccc([N+](=O)[O-])c2)N2CCOCC2)cc1 (centres undefined)	-1	-2	0	1	1
Cc1cc(NS(=O)(=O)c2ccc(NC(=O)/C=C/c3ccc(C)o3)cc2)nc(C)n1	-1	0	0	-5	6
CC(OCCN1CCCC1)(c1ccc(F)cc1)c1ccc(F)cc1	-9	16	1	-24	-7
Cc1cc(C)cc(-n2nnc(-c3nc(-c4ccccc4F)no3)c2C)c1	-2	1	0	-1	-1
O=C(CCN1C(=O)c2ccccc2C1=O)Nc1ccc(S(=O)(=O)N2CCOCC2)cc1	-1	1	0	-12	3
COc1cc(NC(=S)N2CCN(C(c3ccccc3)c3ccccc3)CC2)cc(OC)c1	2	5	1	-32*	2
O=C(COC(=O)COc1ccc(Cl)cc1Br)NCc1cccs1	-9	0	0	-32*	12
Cc1cccc(N2CCN(C(=O)C3CCC(CNS(=O)(=O)c4cccs4)CC3)CC2)c1C (centres undefined)	-1	-3	0	-4	5
Cc1ccc2c(C)nc(NC3=NCN(CCc4ccccc4)CN3)nc2c1	-5	5	0	-43*	-3
CCCCC(=O)NCc1nc2cccnc2n1Cc1ccc(OC)cc1	-2	-1	0	21	-2
O=C(COC(=O)Cc1cccs1)NCc1ccc(F)cc1	-11	0	-1	-25	10
CN1CCN(C(=O)c2ccc(COc3cc(Cl)ccc3Cl)o2)CC1	-6	4	0	11	4
O=C(Cc1cccs1)Nc1ccc(Cl)c(S(=O)(=O)N2CCOCC2)c1	1	15	0	-33*	-1
CCOc1cc(C(C(=O)NCC2CCCO2)N(C(=O)Cn2nnc3ccccc32)c2ccc(NC(C)=O)cc2)ccc1O (centres undefined)	-2	1	0	17	9
CCOc1ccc(CNC(=O)c2cnc3sc(N4CCOCC4)nn3c2=O)cc1	-4	0	0	-61*	-2
Cc1ccc(S(=O)(=O)CCC(=O)OCC(=O)c2ccc(C)c(C)c2)cc1	-10	11	0	-31*	4
C=CCNc1nc(Nc2ccc([N+](=O)[O-])cc2)nc(OCC)n1	-9	3	0	-55*	1
CCOc1ccc(NS(=O)(=O)c2ccc(C(=O)NCC3(N(C)C)CCCCC3)cc2)cc1	6	0	-1	2	0
